“And” between values parts separate entries of the source, which are not always exact repeats. Equal entries are not always repeated. The source made the active and inactive calls. The calls were made as follows: active = hit-call score of the fitted dose curve at least 0.9, where 1 is the maximum; inactive = score below 0.9.
Read-out: TIMP metallopeptidase inhibitor 2 (TIMP2), TIMP2 (gene 7077)
Experiment: BSK_KF3CT_TIMP2: BioMAP Diversity Plus: KF3CT Assay for TIMP metallopeptidase inhibitor 2 (TIMP2) Biomarker Activity (AID 2283071)
Settings: primary human keratinocytes with fibroblasts; actives raise or lower the signal
Protocol: BSK_KF3CT is a cell-based, multiplexed-readout assay that uses keratinocytes and foreskin fibroblasts, a human skin primary cell co-culture, with measurements taken at 24 hours after chemical dosing in a 96-well plate.BSK_KF3CT_TIMP2 is an assay component measured in the BSK_KF3CT assay. It measures TIMP-2 antibody related to regulation of gene expression using ELISA technology.Data from the assay component BSK_KF3CT_TIMP2 was analyzed into 1 assay endpoint. This assay endpoint, BSK_KF3CT_TIMP2, was analyzed with bidirectional fitting relative to DMSO as the negative control and baseline of activity. Using a type of binding reporter, gain or loss-of-signal activity can be used to understand changes in the signaling as they relate to the gene TIMP2. Furthermore, this assay endpoint can be referred to as a primary readout, because this assay has produced multiple assay endpoints where this one serves a signaling function. To generalize the intended target to other relatable targets, this assay endpoint is annotated to the protease inhibitor intended target family, where the subfamily is metalloproteinase inhibitor.
The levels of cell surface (or secreted, indicated by the prefix "s") biomarker endpoints were measured by ELISA. Overt cytotoxicity to cells in confluent adherent cultures (all systems other than the BT system) was assessed by measuring total protein levels using sulforhodamine B (SRB) staining in parallel cultures at the time of biomarker measurements, indicated as SRB endpoints. For proliferation assays for adherent cell types, individual cell types are cultured at sub-confluence and relative cell numbers quantified by SRB staining at time points optimized for each system (48 h: 3C and CASM3C systems; 72 h: BT and HDF3CGF systems; 96 h: SAg system). SRB was performed by staining cells with 0.1% SRB after fixation with 10% TCA and reading wells at 560 nm.Viability and proliferation of PBMC (T cells) was quantified by Alamar Blue reduction for the SAg and BT systems. For PBMC viability (referred to as PBMC Cytotoxicity within the assay endpoint names), cells were plated (75,000/well in a 96-well plate) and then chemical samples added for 1 h before addition of activators, SEB and TSST-1 (20 ng/mL final concentration each). Cells were incubated for 90 h. Then, Alamar Blue (20 uL/well) (Invitrogen, Cat DAL1100) was added for 6 h, and the plates were read with a fluorescence microplate reader at 546/580 nm (excitation/emission). For PBMC proliferation, cells were plated and activated as above but incubated for only 16 h prior to addition of Alamar Blue. Plates were read after 6 h.

Structure (SMILES)	AC50	outcome
C=CC(=O)OCCCCCCOC(=O)C=C	20 µM (active)	
O=C1CCCCCCCCCCCN1		inactive
CCCC(C)C(=O)OCC (stereo not given)		inactive
C=CC(=O)NCOCCCC		inactive
Oc1ccccc1Cc1ccccc1O		inactive
Nc1ccc(C(=O)O)cc1		inactive
Oc1c(Cl)cc(Cl)c(Cl)c1Cl	11.4 µM (active)	
CCCCCCC=O		inactive
Nc1nc(N)nc(-c2ccccc2)n1		inactive
c1ccc(Nc2cccc3ccccc23)cc1	34.5 µM (active) and 33.3 µM (active)	
CC(C)C(=O)OCCc1ccccc1		inactive
CCOC(=O)C1=NOC(c2ccccc2)(c2ccccc2)C1		inactive
C=CC(=O)OCC(C)OCC(C)OCC(C)OC(=O)C=C (stereo not given)		inactive
Nc1cccc(N)n1		inactive
c1ccc2c(c1)[nH]c1ccccc12		inactive
CCCCCCCCC(CO)CCCCCC (stereo not given)		inactive
CC(C)[N+](C)(CCOC(=O)C1c2ccccc2Oc2ccccc21)C(C)C		inactive
Cc1ccc([N+](=O)[O-])cc1N		inactive
CC=C(C)C(C)=O		inactive
CCCCCCCCCCCC(C)=O	3.97 µM (active)	

Structure (SMILES)	AC50	outcome
O=C(Cl)c1c(Cl)c(Cl)c(C(=O)Cl)c(Cl)c1Cl		inactive
CCNc1nc(NC(C)(C)C)nc(OC)n1		inactive
Cc1c(O)cccc1O		inactive
c1ccc2sc(SSN3CCOCC3)nc2c1		inactive
CC/C=C\CCOC(=O)c1ccccc1O	14.7 µM (active)	
Fc1ccc(Br)cc1		inactive
CCCCC1C(=O)N(c2ccccc2)N(c2ccccc2)C1=O		inactive
CCc1cccc(C)c1N(C(=O)CS(=O)(=O)O)C(C)COC (stereo not given)		inactive
C=CC(=O)OCCCCCCCC(C)C		inactive
Clc1cc(Cl)c(Cl)c(Cl)c1Cl	20 µM (active)	
CC(CCC(=O)O)(c1ccc(O)cc1)c1ccc(O)cc1		inactive
COC(OC)(C(=O)c1ccccc1)c1ccccc1		inactive
C=CCCCCCCCCC=O		inactive
CCCCCCCO		inactive
CC=C(C)C=CC=C(C)C		inactive
CC(c1cc(C(C)(C)C)cc(C(C)(C)C)c1O)c1cc(C(C)(C)C)cc(C(C)(C)C)c1O		inactive
CCCCCCOC(=O)CCCCC(=O)OCCCCCC		inactive
C[N+](C)(C)CCCNS(=O)(=O)C(F)(F)C(F)(F)C(F)(F)C(F)(F)C(F)(F)C(F)(F)C(F)(F)C(F)(F)F		inactive
COc1ccc(C(=O)/C(Br)=C\C(=O)O)cc1	20 µM (active)	
CC(C)CCCCCOC(=O)CS		inactive

Source: PubChem BioAssay (EPA / NIEHS)
